High-throughput results deposited in PubChem BioAssay by National Center for Advancing Translational Sciences (NCATS).
D2 antag – antagonizes the human D2 dopamine receptor; HEK293 TREx D2 cells, calcium flux, dopamine EC80; inhibition, % at 10 µM; 2% of 340,000 active; in the data active means inhibition above about 30%; inactive means below that, where a call was filed; further: 0% is about no effect
Target sequence (P14416 whole entry, looked up): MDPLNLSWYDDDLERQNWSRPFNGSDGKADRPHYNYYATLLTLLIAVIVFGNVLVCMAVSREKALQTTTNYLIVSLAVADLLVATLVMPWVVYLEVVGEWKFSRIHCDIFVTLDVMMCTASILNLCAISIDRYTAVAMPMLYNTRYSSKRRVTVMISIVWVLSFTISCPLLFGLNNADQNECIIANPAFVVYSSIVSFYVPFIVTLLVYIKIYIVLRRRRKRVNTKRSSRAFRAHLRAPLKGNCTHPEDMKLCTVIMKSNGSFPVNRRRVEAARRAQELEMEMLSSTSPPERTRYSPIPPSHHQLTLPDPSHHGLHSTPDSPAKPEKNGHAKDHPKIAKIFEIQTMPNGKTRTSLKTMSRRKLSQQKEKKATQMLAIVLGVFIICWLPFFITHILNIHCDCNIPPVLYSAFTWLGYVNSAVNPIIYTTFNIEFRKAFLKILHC
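Overnight-induced (tetracycline, 30 C) HEK293 T-REx cells carrying force-coupled D2 receive a no-wash calcium dye, then compound, then EC80 dopamine at 180 s; signals are read kinetically throughout.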
D2 ag-1 – activates the human D2 dopamine receptor | P14416 | HEK293 T-REx D2 cells, calcium flux agonist mode | activation, % at 2 µM | 0.53% of 340,000 active;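 active means activation over 3 SD above normal in the single-dose calcium agonist read, cut at about 30% in these data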; further: 0% is about no effect
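Agonism is scored from calcium flux in a force-coupled, inducible HEK293 cell line expressing D2, read kinetically for 180 s after compound addition against dopamine controls.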
D2 PAM-1 – positively modulates the human D2 dopamine receptor allosterically; P14416; HEK293 T-REx D2, calcium flux, EC20 dopamine potentiation; potentiation, % at 10 µM; 0.34% of 340,000 active; AID 485347;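 active means potentiation over 3 SD above the plate norm, cut at about 30% in these data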; further: 0% is about no effect
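Calcium flux readout, no-wash dye, 1 read/s. Inducible HEK293 Trex D2 line, overnight 30 C. Compound alone 180 s (agonist flags), then EC20 dopamine, another 180 s to score potentiation.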
D2 PAM-2 – positive allosteric modulators of human D2 dopamine receptor. P14416. DiscoveRx D2 beta-arrestin cells, luminescence, 90 min; 100% = 57 uM dopamine signal. potentiation, % (test concentration not listed). 0.23% of 360,000 active. AID 624464; in the data active means potentiation above about 50%; inconclusive means mostly about 30% to 49%
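PathHunter beta-arrestin assay in DiscoveRx D2 cells. Compounds were added with an EC20 of dopamine (50 nM final) for 90 min at 37 deg C. Luminescence was read 1 h after detection reagent, with 57 uM dopamine as the EC100 control.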
D2 ag-2 – activates the human D2 dopamine receptor; DiscoveRx PathHunter D2 beta-arrestin, luminescence, 90 min; 100% = 57 uM dopamine signal; activation, % (no concentration beside the values); 0.084% of 360,000 active; AID 624465; P14416; in the data active means activation above about 40%; inconclusive means between about 15% and that limit
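DiscoveRx PathHunter D2 beta-arrestin cells (2,100/well) attached overnight, then compound-stimulated 90 min at 37 C in HBSS/10 mM HEPES/0.1% Tween-20 buffer; beta-galactosidase complementation read by luminescence after 1 h at ambient temperature. Dopamine 57 uM final (EC100) as control.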
* marks the source's active call; other numbers are inactive results; u = inconclusive; x = not tested or not shown. Hits are enriched below; roughly 2.4% of the tested compounds scored in any of these assays.

SMILES | D2 antag | D2 ag-1 | D2 PAM-1 | D2 PAM-2 | D2 ag-2
CC(=O)Nc1ccc(S(=O)(=O)Nc2ccc(F)c([N+](=O)[O-])c2)cc1 | 43.0* | 1.5 | -13.7 | 1.0 | -8.6
O=C1[C@H]2[C@@H](c3ccc(F)cc3)N3C(=O)N(c4cccc(Br)c4)C(=O)[C@@]3(Cc3ccccc3)[C@H]2C(=O)N1C1CCCCC1 | 40.9* | 1.4 | -4.4 | -13.7 | 0.4
CC(C)(C)NC(=O)NC(=O)COC(=O)CCCc1c[nH]c2ccccc12 | 70.0* | -0.3 | 16.8 | -0.3 | -1.1
CN(C)CCNC(=O)c1ccc(COCC(F)(F)F)cc1 | 16.4 | 0.8 | x | 3.3 | 0.6
CCC(C)NC(=O)c1ccc(NC(=O)C2=C(C)OCCS2)cc1 (stereo unspecified) | 43.9* | 0.1 | -6.2 | -5.3 | -3.9
O=C(CCNS(=O)(=O)c1ccc2c(c1)CCN2C(=O)C1CC1)N1CCN(c2cccc(Cl)c2)CC1 | x | -1.5 | -1.8 | x | x
O=C(/C=C/c1ccc(Cl)cc1)NC(=S)Nc1ccc(CN2CCOCC2)cc1 | 0.2 | 35.0* | -22.4 | -20.7 | 1.3
C(=N\Nc1nc2ccccc2s1)/c1cccs1 | 37.5* | 1.1 | -2.9 | 3.2 | 0.6
CCc1ccccc1NC(=S)N(CCN1CCOCC1)C1CCN(C(C)=O)CC1 | 30.9* | -1.3 | 0.5 | -1.1 | -3.8
N/C(=N\OC(=O)c1ccc(Cl)cc1)c1ccc(Cl)cc1 | -18.6 | 0.0 | 0.4 | 86.2* | u
O=C(OCc1ccccc1)N1Cc2ccnnc2CC1c1ccccc1Br (stereo unspecified) | x | x | x | -9.0 | -3.8
Cc1cccc(C(=O)NCC(=O)OCc2cc(=O)n3nc(C)sc3n2)c1 | x | -1.8 | 12.8 | x | x
O=C(CSc1ncnc2nc[nH]c12)c1ccc([N+](=O)[O-])cc1 | -0.6 | -0.8 | 2.7 | 55.6* | 13.5
CCCn1nnnc1NCc1ccc(C(C)C)cc1 | 33.9* | -0.8 | 1.0 | -36.9 | -1.1
C/C(=N\NC(=O)c1c[nH]c2ccccc12)c1ccc(C)s1 | 2.5 | -0.9 | 16.9 | -12.2 | -1.6
COCC(=O)Nc1cccc(C(F)(F)F)c1 | -7.7 | 0.8 | 32.7* | -16.2 | -5.8
Cc1ccccc1C(=O)NC1CCN(C(=O)NC2CCCCC2)CC1 | -6.9 | -1.0 | 0.2 | -2.2 | 8.5
Cc1ccc(S(=O)(=O)N(C)C)cc1NC(=O)CSc1ccc2c(c1)OCCO2 | 36.3* | 0.1 | -1.5 | -22.1 | 1.5
Cc1cccc(CN2CCN([C@H]3CS(=O)(=O)N[C@@H]3COCc3ccccc3)CC2)c1 | x | x | x | -14.2 | -2.7
COc1cccc(CNc2nc3cc(-c4ccsc4)sc3c(=O)n2C)c1OC | x | x | x | -0.8 | 11.8
CCOc1ccccc1NC(=O)CN(C)S(=O)(=O)c1ccc2[nH]c(=O)oc2c1 | 11.5 | -1.7 | 12.5 | -8.9 | -4.4
O=C(COC(=O)C1CCN(c2ccc(C(F)(F)F)cn2)CC1)Nc1ccc(Cl)cn1 | 10.4 | 1.0 | 1.6 | -4.2 | -6.2
Cc1cc(N2CCCC2)ccc1/C=C1/C(=O)N(C)C(=S)N1C | 59.5* | 8.4 | -3.3 | -5.8 | -3.6
Cc1ccc(CSC2=NCCN2S(=O)(=O)c2ccc(C)cc2)cc1 | x | x | x | -7.3 | -1.7
Cc1nc2cc(-c3ccccc3)nn2c(C)c1CCC(=O)N1CCN(c2ccccn2)CC1 | 36.3* | -1.8 | -7.4 | x | x
SMILES | D2 antag | D2 ag-1 | D2 PAM-1 | D2 PAM-2 | D2 ag-2
Cc1ccc(-c2cc(C(F)F)nc(NCc3cccs3)n2)cc1 | 11.0 | 1.3 | 3.4 | -5.0 | -3.5
Nc1ncnc(N)c1NC(=O)c1cc(Cl)c(OCc2ccccc2)c(Cl)c1 | x | x | x | -9.7 | -4.4
COc1cc(OC)c(NC(=O)CSc2nc3ccncc3[nH]2)cc1Cl | x | -1.2 | 13.4 | x | x
CC1=C(C(=O)Nc2cccc(Cl)c2C)C2(CCCCCC2)OC1=O | x | 0.5 | 0.3 | x | x
CCC1CCCCN1C(=O)CCS(=O)(=O)c1cc2c(cc1C)NC(=O)CO2 (stereo unspecified) | x | 3.3 | -12.1 | x | x
CN(/N=C/c1cc([N+](=O)[O-])ccc1O)c1ccccc1 | 7.4 | 3.4 | 3.2 | -17.9 | -7.6
COc1cccc(-c2cnc(C(O)c3ccc(OC)c(F)c3)[nH]2)c1 (stereo unspecified) | x | x | x | -7.4 | -5.0
CCCOC(=O)Nc1cccc(C(C)=O)c1 | 35.2* | 0.4 | 10.2 | -7.0 | 0.3
Cc1nn(Cc2ccccc2)c(C)c1/C=N/NC(=O)CNc1cccc(C(F)(F)F)c1 | 8.1 | 1.8 | 2.3 | -9.6 | 13.9
O=C(CN1CCN(c2ccccn2)CC1)Nc1ccccc1C(=O)Nc1ccccc1 | -6.3 | 1.1 | 9.3 | 11.6 | 2.1
Cc1ccc(Cl)c(OCCCCN(C)Cc2ccccc2)c1 | 45.5* | -0.9 | -22.2 | -26.7 | -4.2
CSc1ccc(/C=C(/Sc2nnc(-c3ccccc3)o2)C(=O)O)cc1 | -17.4 | 2.3 | 2.2 | -6.5 | -3.6
O=C(CC1CCCCC1)Nc1ccc(-c2ccc3nncn3n2)cc1 | 10.7 | 0.1 | 43.1* | -1.6 | -2.4
CCCCn1c(=O)c(Cc2ccccc2)c(O)c2ccccc21 | -15.3 | -0.2 | 31.2* | 4.9 | -4.4
Cc1[nH]c2ccccc2c1C(=O)CN1CCN(C/C=C/c2ccccc2)CC1 | 80.3* | 0.4 | -30.3 | -44.1 | -6.0
O=C(CSc1nc2sc3c(c2c(=O)n1-c1ccccc1)CCCC3)NCc1ccco1 | -1.1 | 1.5 | -10.0 | -6.1 | 1.9
Cn1c(Cc2ccccc2)nnc1SCC(=O)NC1CC1 | -9.5 | 0.1 | -1.1 | -2.9 | 2.2
CC(C)CC(=O)Nc1ccc(C(=O)CN2CCN(c3ccc(O)cc3)CC2)cc1 | 0.1 | 0.2 | 30.8* | 4.8 | 6.0
CCN(CC(=O)Nc1cc(Cl)ccc1C)C(=O)CSCc1c(C)noc1C | 32.7* | 0.2 | -16.4 | -10.1 | -0.4
Cc1cccc(-c2noc(-c3cc(C(C)C)[nH]n3)n2)c1 | x | 0.4 | -1.0 | x | x
Cc1cccc(C)c1NC(=O)C1CCCN1S(=O)(=O)c1ccc(-c2ccc(=O)[nH]n2)s1 (stereo unspecified) | -4.3 | 1.5 | 1.8 | 1.1 | -3.3
Cc1nnc2ccc(-c3ccc(NS(C)(=O)=O)cc3)nn12 | 32.6* | 0.6 | 15.0 | 1.1 | 3.2
COc1ccc(Nc2cc(C)c3cc(NC(=O)c4cc(OC)cc(OC)c4)ccc3n2)cc1 | x | 1.7 | -10.5 | x | x
O=C(NCC1CCCO1)c1cccc(Br)c1 (stereo unspecified) | -13.5 | -0.3 | -3.8 | 2.2 | 0.2
